Measurements from PubChem BioAssay (NCATS).
Values joined by “and” are separate entries in the source; they are usually repeats but may differ in a detail not shown here. Identical values can stand only once. Results filed as inconclusive are left out. Active and inactive are the calls of the source. Unless noted, the call rests on the fitted dose curve; in most records, active means well fitted curve in the direction sought with a large enough effect; inconclusive means small, poorly fitted or top-dose-only effect, or another doubt; inactive means no such curve, though single readings can be large; an effect the other way counts as inactive or inconclusive.

Key:
[1] = qHTS to identify inhibitors of the type 1 interferon - major histocompatibility complex class I in skeletal muscle: primary screen against the NCATS Mechanism Interrogation Plate v5.0 (MIPE) Libary (AID 1347411); further: nearly all actives have a fitted effect of over 65% in size; further: potency means the concentration at half of the fitted maximal effect
Procedure, shortened: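 Luminescence from HiBiT-tagged endogenous HLA-B*08:01 served as the MHC class I read-out. CRISPR-engineered C25cl48 human myoblasts received 4.0 ng/ml IFN-beta plus compound for 24 hrs, with an 11-point, 1:3 series topping at 46 uM final.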

[2] = Primary qHTS for inhibitors of nuclear receptor binding SET domain protein 2 (NSD2) in an isogenic RCH-ACV NSD2 p.E1099K mutant (9B) (AID 1645876); further: nearly all actives have a fitted effect of over 70% in size; further: potency means the concentration at half of the fitted maximal effect
[3] = Primary qHTS for inhibitors of nuclear receptor binding SET domain protein 2 (NSD2) in an RCH-ACV wild type WT cells (2C) (AID 1645877); further: nearly all actives have a fitted effect of over 70% in size; further: potency means the concentration at half of the fitted maximal effect
[4] = target: Glutathione peroxidase 1 (Homo sapiens) (UniProt P07203); experiment: Primary qHTS Assay for Inhibitors of Recombinant Selenoprotein Glutathione Peroxidase 1 (GPX1) (AID 1845191); further: nearly all actives have a fitted effect of over 65% in size
Glutathione peroxidase 1 (Homo sapiens), sequence (P07203 whole entry, looked up): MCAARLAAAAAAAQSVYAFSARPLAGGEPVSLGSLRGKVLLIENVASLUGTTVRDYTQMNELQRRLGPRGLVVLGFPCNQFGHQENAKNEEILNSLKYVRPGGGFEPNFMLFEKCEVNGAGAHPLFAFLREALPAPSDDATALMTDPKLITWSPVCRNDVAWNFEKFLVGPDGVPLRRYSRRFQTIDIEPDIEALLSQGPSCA
Procedure, shortened: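 GR-coupled assay: compounds preincubated 30 min at room temperature with GPX1, then reaction started with CHP; final 10 nM GPX1, 1 mM GSH, 0.5 mM CHP, 0.5 mM NADPH, 100 nM GR, 0.01% BSA, pH 7.5 Tris buffer. NADPH fluorescence (340/450 nm) read at 0 and 15 min.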

[5] = target: Phospholipid hydroperoxide glutathione peroxidase GPX4 (Homo sapiens) (UniProt P36969); experiment: Primary qHTS Assay for Inhibitors of Recombinant Selenoprotein Glutathione Peroxidase 4 (GPX4) (AID 1845192); settings: outcome: dose series up to 50 µM unless noted; further: nearly all actives have a fitted effect of over 65% in size; further: potency means the concentration at half of the fitted maximal effect
Phospholipid hydroperoxide glutathione peroxidase GPX4 (Homo sapiens), sequence (P36969 whole entry, looked up): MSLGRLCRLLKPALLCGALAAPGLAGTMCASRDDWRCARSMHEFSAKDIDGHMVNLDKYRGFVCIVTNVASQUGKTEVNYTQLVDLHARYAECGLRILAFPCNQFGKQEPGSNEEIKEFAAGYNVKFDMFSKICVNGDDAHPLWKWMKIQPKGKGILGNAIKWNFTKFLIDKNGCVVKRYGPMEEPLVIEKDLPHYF
Procedure, shortened: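 GR-coupled assay: recombinant GPX4 preincubated 30 min with compound at room temperature; final 200 nM GPX4, 1 mM GSH, 0.5 mM cumene hydroperoxide, 0.5 mM NADPH, 100 nM GR, 0.01% BSA, pH 7.5 Tris. NADPH fluorescence (340/450 nm) read at 0 and 15 min.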

[6] = qHTS drug screen for cell cycle checkpoint inhibitors in PARPi-resistant BRCA-mutant ovarian cancer cell lines. (AID 1963452; calls by dose curve; further: potency means the concentration at half of the fitted maximal effect); settings: PEO1/OlaR viability, CellTiter-Glo luminescence, 96 h; for Z-AUC: stronger effect = lower value
Procedure, shortened: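 PEO1, PEO4 and PEO1/OlaR ovarian cancer cells, 600 per well, exposed 96 h at 37C to a dilution series. Viability read by CellTiter-Glo luminescence, normalized to DMSO and empty wells; activity summarized as Z-AUC.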

[7] = measured here: PEO1 parental Z-AUC

SMILES	Potency [1]	Potency [2]	Potency [3]	Potency [4]	Potency [5]	Z-AUC [6]	Z-AUC [6, 7]	Z-AUC ([6]; measured here: PEO4 Z-AUC)	Potency [6]
CCNC(=O)Nc1ccc(Oc2ncnc(N)c2/C=N/OC)cc1Cl	inactive	20.9 µM (active)	16.6 µM (active)	inactive	inactive	1.52 (inactive)	1.52	1.49	
O=C(NO)c1ccc(C2=Nc3ccccc3Oc3ccccc32)cc1	18.6 µM (active)	2.95 µM (active)	2.63 µM (active)	inactive	inactive	-0.476 (inactive)	-1.06	-1.1	
CC1(C)CCC2(CC1)N[C@@H](C(=O)N[C@@H]1CC[C@@H](C(N)=O)OC1)[C@H](c1ccnc(Cl)c1F)[C@]21C(=O)Nc2cc(Cl)ccc21	17.9 µM (active)	0.319 µM (active)	0.201 µM (active)	inactive	inactive	-0.537 (inactive)	-0.326	-0.309	
CSC[C@H]1CN(Cc2c[nH]c3c(N)ncnc23)C[C@@H]1O	inactive	inactive	inactive	inactive	inactive	1.09 (inactive)	0.706	1.05	
CONC(=O)Nc1ccc(-c2sc3c(c2CN(C)Cc2ccccc2)c(=O)n(-c2ccccc2)c(=O)n3Cc2c(F)cccc2F)cc1	inactive	inactive	inactive	inactive	inactive	-0.608 (inactive)	-0.886	-0.917	
CC(C)n1c(=O)cc(N[C@@H](C)c2ccccc2)[nH]c1=O	inactive	inactive	inactive	inactive	inactive	-0.0266 (inactive)	0.859	1.05	
CCOC(=O)N[C@@H]1CC[C@@H]2[C@@H](C1)C[C@H]1C(=O)O[C@H](C)[C@H]1[C@H]2/C=C/c1ccc(-c2cccc(F)c2)cn1	inactive	18.6 µM (active)	13.2 µM (active)	inactive	inactive	0.314 (inactive)	1.37	1.33	
O=C(Nc1ccccc1)Nc1ccc(-c2ccc(C(=O)[C@@H]3CCC[C@H]3C(=O)O)cc2)cc1	inactive	inactive	inactive	inactive	12.8 µM (active)	1.01 (inactive)	0.577	0.797	
O=C(Nc1cccc(C(F)(F)F)c1)c1cccc2cc(Oc3cc(CO)ncn3)ccc12	inactive	inactive	inactive	inactive	inactive	-0.478 (inactive)	-0.0588	-0.749	
COc1cc(C(=O)NC(N)=Nc2ccc(C)c(NC(=O)c3ccc(-c4ccccc4)cc3)c2)cc(OC)c1OC	inactive	13.2 µM (active)	11.8 µM (active)	inactive	inactive	0.647 (inactive)	0.261	0.136	
CCc1cc2c(c(OCC(F)(F)F)c(C(=O)NC3CCN(C(=O)CO)CC3)n2C)c(=O)n1CC(=O)c1ccccc1	inactive	inactive	inactive	inactive	inactive	-1.12 (inactive)	-0.345	0.581	
CC(C)(O)CS(=O)(=O)Nc1ccc2c(c1)CCN(C(=O)COc1cccnc1)C2	inactive	0.0372 µM (active)	0.0332 µM (active)	inactive	inactive	-2.38 (inactive)	-2.73	-2.65	
O=C(CCNC(=O)c1ccc(OC(F)(F)F)cc1)N[C@@H]1CCCc2ccccc21	inactive	inactive	inactive	inactive	inactive	1.15 (inactive)	0.0965	0.626	
C=CCN1C[C@H](C(=O)N(CCCN(C)C)C(=O)NCC)CC2c3cccc4[nH]cc(c34)C[C@H]21 (some centres not stated)	inactive	inactive	inactive	inactive	inactive	-0.809 (inactive)	-0.35	-0.259	
CCNCCS(=O)(=O)NC[C@@]1(c2ccccc2)SC(NC(=O)C(C)(C)C)=NN1C(=O)C(C)(C)C	inactive	0.0093 µM (active)	0.0074 µM (active)	inactive	inactive		-2.33	-2.54	0.0087 µM (active)
Cn1c(-c2ccccc2C(F)(F)F)nnc1C12CCC(c3noc(C4CC(F)(F)C4)n3)(CC1)CC2	inactive	inactive	inactive	inactive	inactive	1.42 (inactive)	1.05	1.41	
C/C(=N\NC(=O)c1cccc(S(=O)(=O)N2CCOCC2)c1)c1cc(Cl)ccc1O	inactive	2.09 µM (active)	2.09 µM (active)	inactive	inactive	-1.37 (inactive) and -1.59 (inactive)	-1.95 and -1.28	-2.11 and -1.42	
O=C1NC(=O)[C@@H](c2cn3c4c(cccc24)CCC3)[C@@H]1c1c[nH]c2ccccc12	inactive	1.32 µM (active)	1.05 µM (active)	inactive	inactive	0.925 (inactive)	0.797	0.765	
O=C(NO)c1cnc(N2C[C@H]3C[C@@H]2CN3c2cc(C(F)(F)F)ccn2)nc1	4.66 µM (active)	2.95 µM (active)	2.95 µM (active)	inactive	inactive	-1 (inactive)	-1.23	-1.32	
